Assay outcomes from PubChem BioAssay.
Rows were chosen to be rich in hits. Some 5.9% of all compounds tested hit in one or more screens of this group.
GLP-1R agonist = GLP-1 receptor (human) agonism; P43220; 380,000 tested, 0.007% active; HEK293 GLP-1R CRE-luciferase, luminescence, 4-6 h; cells express a hypersensitive GLP-1R form; Potency, µM (titrated, usually from 45.6 µM), for the others: top-dose activation, hits mostly activators; AID 624172; further: % of control where 0% means no effect
HEK293 tox = cytotoxicity counter-screen for GLP-1 receptor inverse agonists; AID 624418; Potency, µM (top dose mostly 38.3 µM), without a hit: top-dose activity change, negative = inhibition, hits mostly inhibitors; HEK293 cAMP-luciferase reporter cells, luminescence, 24 h; 410,000 tested, 0.13% active;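 further: loss of luciferase light is scored as toxicity; on the % scale 0 is the no-effect control and ±100 the full control effect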
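Luminescence readout: signal drop marks cytotoxicity. Plated cells grew 12 h at 37 °C, 5% CO2, received 23 nL compound for 24 h, then got luciferase reagent, read after 12 min at RT.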
GLP1R inv ag = acts as inverse agonist at human GLP-1 receptor; P43220; HEK293 GLP-1R CRE-luciferase, luminescence, 24 h; GLP-1R form is constitutively active; Potency, µM (top dose mostly 38.3 µM), for the others: at the top dose activity change, negative = inhibition, usual class: inhibitors; 410,000 tested, 1.6% active; AID 624417; further: on the % scale 0 is the no-effect control and ±100 the full control effect; nearly all actives have a fitted effect of over 55% in size
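Seeding at 200 cells/uL, 12 h culture, 24 hr compound treatment, then luciferase reagent and a luminescence read; cells are HEK293 stably expressing a constitutively active GLP-1R plus cAMP-responsive luciferase.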
Gal4-VP16 FLuc = counter-screen for ROR gamma inhibitors: Gal4-VP16 reporter. Drosophila S2 Gal4-VP16 UAS-luciferase, luminescence, 20 h. Potency, µM (series often up to 53.6 µM), for inactives: at the top dose activity, negative = inhibition, most hits filed as inhibitors. 310,000 tested, 3.5% active. AID 2546;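 further: Gal4-VP16 expression switched on by copper sulfate through the metallothionein promoter; on the % scale 0 is the no-effect control and ±100 the full control effect; nearly all actives have a fitted effect of over 50% in size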
RORgamma inh = ROR gamma (mouse) transcription inhibition | P51450 | Drosophila S2 Gal4-RORgamma UAS-luciferase reporter, 20 h | Potency, µM (titrated, usually from 53.6 µM), without a hit: at the highest dose activity change, negative = inhibition, actives largely listed as inhibitors | 310,000 tested, 5.4% active; further: on the % scale 0 is the no-effect control and ±100 the full control effect; nearly all actives have a fitted effect of over 60% in size
Target sequence (P51450 whole entry, looked up, the tested form may be a part): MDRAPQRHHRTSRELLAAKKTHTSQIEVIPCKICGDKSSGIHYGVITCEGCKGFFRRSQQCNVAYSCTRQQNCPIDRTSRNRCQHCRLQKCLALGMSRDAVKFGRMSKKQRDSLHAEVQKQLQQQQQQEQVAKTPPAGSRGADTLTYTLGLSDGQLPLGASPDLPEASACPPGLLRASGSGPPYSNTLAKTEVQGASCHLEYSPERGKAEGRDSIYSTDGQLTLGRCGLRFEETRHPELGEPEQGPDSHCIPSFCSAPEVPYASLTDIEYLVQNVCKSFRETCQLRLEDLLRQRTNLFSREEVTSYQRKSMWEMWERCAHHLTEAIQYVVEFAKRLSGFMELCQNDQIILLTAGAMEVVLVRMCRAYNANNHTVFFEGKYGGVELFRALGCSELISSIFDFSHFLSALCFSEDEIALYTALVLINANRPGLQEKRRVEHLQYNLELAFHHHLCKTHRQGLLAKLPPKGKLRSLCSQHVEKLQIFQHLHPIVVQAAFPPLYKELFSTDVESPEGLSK
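A Gal4/UAS one-hybrid system in insect cells: metallothionein-promoter Gal4–ROR gamma fusion plus Photinus luciferase reporter. Copper sulfate 700 uM final, 20 hr ambient incubation, luminescent detection after 10 min with reagent.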
Active calls of the source: *; [ ] = dose if it differs, or a comment. The call rests on the fitted dose curve; in most records, active means well fitted curve in the direction sought with a large enough effect; inconclusive means small, poorly fitted or top-dose-only effect, or another doubt; inactive means no such curve, though single readings can be large; an effect the other way counts as inactive or inconclusive. Potency means the concentration at half of the fitted maximal effect.

For CN(/N=C/c1ccco1)C1=NS(=O)(=O)c2ccccc21 the results were GLP-1R agonist 12.0%, HEK293 tox 7.5%, GLP1R inv ag 11.0%, Gal4-VP16 FLuc -11.8% and RORgamma inh -2.7%.
`Cc1ccc(O)c(/C=N/NC(=O)CN2CCCC2)c1` gave GLP-1R agonist 2.9%, HEK293 tox 3.8%, GLP1R inv ag inconclusive, Gal4-VP16 FLuc inconclusive and RORgamma inh 12.6µM*.
`CCCCCCCCCCCCCCCCOCC(CO)OC(C)=O` (configuration not stated) gave Gal4-VP16 FLuc 10.0% and RORgamma inh 7.4%.
`c1ccc(-c2ccc(-c3ccccn3)nn2)nc1` gave Gal4-VP16 FLuc 8.91µM* and RORgamma inh 5.62µM*.
`Cc1cccc2sc(NNC(=O)c3ccc(S(=O)(=O)N4CCCC(C)C4)cc3)nc12` (configuration not stated) gave GLP-1R agonist -4.2%, HEK293 tox -7.3%, GLP1R inv ag inconclusive, Gal4-VP16 FLuc 3.16µM* and RORgamma inh 3.55µM*.
`Cc1ccc(C)n1-c1nnc(N2CCC(C(=O)Nc3ccccc3Br)CC2)s1` gave HEK293 tox -5.1% and GLP1R inv ag -4.6%.
Screening COc1ccccc1Cn1c(C)nc2ccccc21 returned GLP-1R agonist 8.6%, HEK293 tox -2.1%, GLP1R inv ag -7.3%, Gal4-VP16 FLuc inconclusive and RORgamma inh 14.1µM*.
Screening C[C@@H]1C[C@](C)(C(=O)c2ccco2)C=C1c1ccco1 returned Gal4-VP16 FLuc 3.4% and RORgamma inh 4.4%.
`O=C(CN(Cc1ccco1)S(=O)(=O)c1ccccc1)N/N=C/c1cccc(O)c1` gave GLP-1R agonist 3.6%, HEK293 tox 18.9%, GLP1R inv ag inconclusive, Gal4-VP16 FLuc -0.2% and RORgamma inh 42.6%.
Cn1ccnc1SCc1ccc([N+](=O)[O-])cc1 was read as GLP-1R agonist -3.2%, HEK293 tox 6.3%, GLP1R inv ag 7.4%, Gal4-VP16 FLuc 1.8% and RORgamma inh -26.7%.
Screening O=C(O)c1cccc(COc2ccccc2Cl)c1 returned GLP-1R agonist -25.7%, HEK293 tox 19.1%, GLP1R inv ag -41.7%, Gal4-VP16 FLuc 1.12µM* and RORgamma inh 23.5%.
Cc1c(Cl)cccc1NC(=S)NNc1ncc(C(F)(F)F)cc1Cl was read as GLP-1R agonist -0.2%, HEK293 tox inconclusive, GLP1R inv ag inconclusive, Gal4-VP16 FLuc inconclusive and RORgamma inh 15.8µM*.
Cc1c(Cl)cccc1NC(=O)Cn1c(=O)cc(C)c2c(C)nn(-c3cccc(F)c3)c21 was read as HEK293 tox -2.6% and GLP1R inv ag -8.0%.
`CCOC(=O)COc1ccc(Br)cc1/C=C\c1[nH]c(=O)[nH]c(=O)c1[N+](=O)[O-]` gave GLP-1R agonist -4.9%, HEK293 tox -33.9%, GLP1R inv ag inconclusive, Gal4-VP16 FLuc -6.9% and RORgamma inh 7.8%.
For CCN1CCN(c2ncc3c(n2)CCN(Cc2sccc2C)C3)CC1 the results were HEK293 tox -6.9% and GLP1R inv ag inconclusive.
CCC(=O)[C@]12O[C@@]3(C4C(=O)OCCC41)N(Cc1ccccc1)C(C)=C(C(=O)OC)C(c1ccccc1)N3C2=O (some centres not stated) was read as Gal4-VP16 FLuc -4.0%[10 µM] and RORgamma inh 4.7%[10 µM].
Cc1ccc(Sc2ncccc2C(=O)O)cc1 was read as GLP-1R agonist -8.3%, HEK293 tox -1.9%, GLP1R inv ag 2.0%, Gal4-VP16 FLuc inconclusive and RORgamma inh -16.8%.
Screening O=C1NC[C@H](c2ccccc2)N(CCc2cc(C(F)(F)F)cc(C(F)(F)F)c2)C1=O returned GLP-1R agonist 0.2%, HEK293 tox 4.4%, GLP1R inv ag inconclusive, Gal4-VP16 FLuc -10.2% and RORgamma inh 20.1%.
Screening COc1cccc(N2CCN(C(=O)c3ccc4nc(N5CCC(C)CC5)sc4c3)CC2)c1 returned HEK293 tox 3.3%, GLP1R inv ag inconclusive, Gal4-VP16 FLuc -20.1% and RORgamma inh 12.6µM*.
`CCOC(=O)N(C)c1ccc(C(O)(C(F)(F)F)C(F)(F)F)cc1` gave GLP-1R agonist -2.0%, HEK293 tox 4.0%, GLP1R inv ag inconclusive, Gal4-VP16 FLuc -3.2% and RORgamma inh 25.1%.
`COc1ccccc1NC(=O)C1CCCN(c2ncnc3c2nc2n3CCCCC2)C1` (configuration not stated) gave GLP-1R agonist 10.0%, HEK293 tox 0.5%, GLP1R inv ag inconclusive, Gal4-VP16 FLuc -1.9% and RORgamma inh 14.6%.
For CN(C)S(=O)(=O)c1cccc(NC(=S)Nc2ccc(Cl)cc2Cl)c1 the results were GLP-1R agonist 0.3%, HEK293 tox -5.4%, GLP1R inv ag -8.7%, Gal4-VP16 FLuc inconclusive and RORgamma inh 20µM*.
For CCn1c(SCc2ccccc2)nnc1C1CCCCC1 the results were GLP-1R agonist 12.6%, HEK293 tox 1.2%, GLP1R inv ag 3.98µM*, Gal4-VP16 FLuc inconclusive and RORgamma inh inconclusive.
Screening CCCN(Cc1ccccc1)C(=S)Nc1ccc(SC(F)F)cc1 returned GLP-1R agonist 10.5%, HEK293 tox inconclusive, GLP1R inv ag 10µM*, Gal4-VP16 FLuc inconclusive and RORgamma inh 8.91µM*.
`CC(Sc1cccc[n+]1[O-])C(=O)Nc1cccc([N+](=O)[O-])c1` (configuration not stated) gave GLP-1R agonist 2.9%, HEK293 tox -3.7%, GLP1R inv ag 6.1%, Gal4-VP16 FLuc -16.3% and RORgamma inh 24.9%.
COc1ccccc1Cn1c(=S)[nH]c2cc(C(=O)NCC3CCCO3)ccc2c1=O (configuration not stated) was read as GLP-1R agonist 5.2%, HEK293 tox 0.6%, GLP1R inv ag -33.4%, Gal4-VP16 FLuc inconclusive and RORgamma inh 12.6µM*.
Screening COc1ccc(OCCn2c(NC(=O)c3ccco3)nc3ccccc32)cc1 returned GLP-1R agonist -8.8%, HEK293 tox -21.9%, GLP1R inv ag inconclusive, Gal4-VP16 FLuc 2.82µM* and RORgamma inh 2.24µM*.
For Clc1ccc(-c2nnc(Sc3nc4ccccc4o3)c3ccccc23)cc1 the results were GLP-1R agonist 7.1%, HEK293 tox 22.8%, GLP1R inv ag 9.2%, Gal4-VP16 FLuc inconclusive and RORgamma inh 6.31µM*.
COc1ccc(C(c2c(C)[nH]n(C(N)=S)c2=O)C(C#N)C#N)cc1 (configuration not stated) was read as GLP-1R agonist 0.4%, HEK293 tox -3.2%, GLP1R inv ag 6.1%, Gal4-VP16 FLuc 4.47µM* and RORgamma inh 4.47µM*.
For Cc1c(C(=O)NN)sc(-c2ccccc2)c1C#N the results were GLP-1R agonist 13.4%, HEK293 tox 1.9%, GLP1R inv ag -26.8%, Gal4-VP16 FLuc inconclusive and RORgamma inh 10µM*.
For Cc1cccc(S(=O)(=O)N(CC(=O)Nc2ccccc2C)Cc2ccco2)c1 the results were GLP-1R agonist -0.3%, HEK293 tox -16.3%, GLP1R inv ag 8.91µM*, Gal4-VP16 FLuc 13.2% and RORgamma inh 11.4%.
